From PubChem BioAssay (EPA / NIEHS)
Calls of active or inactive are those of the source. Rule for the calls: active = hit-call score of the fitted dose curve at least 0.9, where 1 is the maximum; inactive = score below 0.9.

read-out: matrix metalloproteinase-3 (MMP3), MMP3 (gene 4314); assay: LTEA_HepaRG_MMP3: Life Technologies and Expression Analysis (LTEA) Assay for matrix metalloproteinase-3 (MMP3) using HepaRG (AID 2283519); conditions: mRNA level, 48 h; actives raise or lower the signal
Procedure: LTEA_HepaRG is a cell based, multiplexed-readout assay that uses HepaRG, a human liver cell line, with measurements taken at 48 hours after chemical dosing on a 96-well plate.LTEA_HepaRG_MMP3 is one of 102 assay component(s) measured in the LTEA HepaRG cell culture assay. It is a marker of Fibrosis.Data from the assay component LTEA_HepaRG_MMP3 was analyzed into 1 endpoint. This assay endpoint, LTEA_HepaRG_MMP3, was analyzed with bidirectional fitting relative to DMSO as the negative control and baseline of activity. Using a type of inducible reporter, measures of mRNA induction for gain or loss-of-signal activity can be used to understand regulation of transcription factor activity. To generalize the intended target to other relatable targets, this assay endpoint is annotated to the protease intended target family, where the subfamily is matrix metalloproteinase.
A total of 1060 chemcials from the ToxCast library were tested in eight-point concentration-response experiments. Cell culture and cytotoxicity assays were conducted at Thermo Fisher Scientific's Custom Services facility (Madison, WI). A single lot of human HepaRG cells (Thermo Fisher Scientific, Frederick, MD) was used for the cell culture experiments. 96-well format collagen type I coated plates of human HepaRG cells were prepared using established methods. Briefly, cryopreserved HepaRG cells were thawed, plated at a density of approximately 100,000 cells/well in HepaRG Thaw, Plate, and General Purpose media (HPRG770, Thermo Fisher Scientific), and incubated for 48 hours. 0.5% DMSO was selected as vehicle control to balance the requisite need of DMSO in HepaRG cultures to maintain differentiation (for example, baseline metabolism, proportions of hepatocytes vs. cholangiocytes), while enabling further hepatic receptor pathway activation (for example, PXR and CAR) in response to chemical exposure. 48 hours after plating, the culture medium was replaced with HepaRG Serum-Free Incudtion Media. Cells were exposed to each test chemical in duplicate and maintained in CO2 incubators for another 48 hours. Chemical plates were thawed to room temperature and 200x concentrations of treatment groups were prepared. 8-point conentration-reponse curves were made with the highest exposure at 100 uM, followed by half-log dilutions, all in 0.5% DMSO. Each test plate contained variouse controls, induction positive controls (1mM phenobarbital), cytotoxicity positive controls ([…] aflatoxin B1), vehicle controls (0.5% DMSO), and total lysis controls (0.5% DMSO). Cell morphology images were taken using an Essen IncuCyte FLR automated microscope, with six 96-well plates imaged in about 24 minutes. Images were captured and exported and JPEG files. Spent culture media was transfered to black-well plates for the LDH assay, and remaining media was sorted at -80 C for later use. Cells were treated with RLT buffer and frozen until shipped for gene expression analysis. Total RNA was isolated from the cell suspension in 75 uL of Buffer RLT (Qiagen, Germantown, MD 20874) by Quintiles/Expression Analysis (Durham, NC) using a custom isolation procedure. Total RNA from each plate well was transferred to a preamplification plate. Fluidigm's 96.96 Dynamic ArrayTM (Fluidigm, Amsterdam, the Netherlands) technology was used for gene expression analyses by quantitative reverse transcription polymerase chain reaction (qRT-PCR, performed by Quintiles/Expression Analysis, Durham, NC)89. Standard TaqManTM Assays (Applied Biosystems/ThermoFisher Scientific, Foster City, CA) were used to assess the expression of 93 genes selected based on their selectivity and sensitivity to important hepatic receptors known to be modulated by environmental chemicals; importance in human hepatocyte functionality; and hepatotoxicity. […]

Row | Compound | outcome | AC50
1 | CCC(=C(c1ccc(O)cc1)c1ccc(OCCN(C)C)cc1)c1ccccc1 | inactive | –
2 | CC(C)(C)c1cccc(C(C)(C)C)c1O | inactive | –
3 | N#C[C@@H]1CC(F)(F)CN1C(=O)CNC1CC2CCC(C1)N2c1ncccn1 (stereo not given in full) | inactive | –
4 | CC(C)CCCCCCOC(=O)CCCCC(=O)OCCCCCCC(C)C | inactive | –
5 | COc1ccc([N+](=O)[O-])cc1N | inactive | –
6 | O=C(O)c1ccccc1C(c1ccc(O)cc1)c1ccc(O)cc1 | inactive | –
7 | OC1CCC(C2CCCCC2)CC1 (stereo not given) | inactive | –
8 | OCCC(F)(F)C(F)(F)C(F)(F)C(F)(F)C(F)(F)C(F)(F)C(F)(F)C(F)(F)F | inactive | –
9 | OC1CCCCC1 | inactive | –
10 | O=C(O)Cc1cc(I)c(Oc2cc(I)c(O)c(I)c2)c(I)c1 | – | 51.5 µM (active)
11 | CCCOC(=O)c1ccc(O)cc1 | inactive | –
12 | Nc1cccc2c(N)cccc12 | inactive | –
13 | CCCCC(CC)COC(=O)CCCCC(=O)OCc1ccccc1 (stereo not given) | inactive | –
14 | CCOC(=O)CC(O)(CC(=O)OCC)C(=O)OCC | inactive | –
15 | Cc1cc(C)c(O)c(C)c1 | inactive | –
16 | O=[N+]([O-])c1ccc(O)cc1 | inactive | –
17 | CC1=C(/C=C/C(C)=C/C=C/C(C)=C/C(=O)O)C(C)(C)CCC1 | – | 18 µM (active)
18 | CN1CCN(c2ccccc2/C=C2\SCCN(c3ccc(Cl)c(Cl)c3)C2=O)CC1 | – | 87.1 µM (active)
19 | CCCCCCC(=O)O | inactive | –
20 | CCCCCCCCC(=O)O | inactive | –

Row | Compound | outcome | AC50
21 | C[C@@H]1C[C@H]2[C@@H]3CCC4=CC(=O)C=C[C@]4(C)[C@@]3(F)[C@@H](O)C[C@]2(C)[C@@]1(O)C(=O)COP(=O)(O)O | inactive | –
22 | c1ccc2c(c1)Cc1ccccc1-2 | inactive | –
23 | C=C(C)C(=O)OCCC(F)(F)C(F)(F)C(F)(F)C(F)(F)C(F)(F)C(F)(F)F | inactive | –
24 | CC[C@H](C)[C@@H](C(=O)O)n1sc2ccccc2c1=O | inactive | –
25 | CC#C[C@]1(O)CC[C@H]2[C@@H]3CCC4=CC(=O)CCC4=C3[C@@H](c3ccc(N(C)C)cc3)C[C@@]21C | inactive | –
26 | CCc1ccc(CCOc2ccc(CC3SC(=O)NC3=O)cc2)nc1 (stereo not given) | inactive | –
27 | CCc1nn(C2CCCCC2)c2cc(C3(C#N)CCC(C(=O)O)CC3)ccc12 (stereo not given) | inactive | –
28 | c1ccc2cc3c(ccc4ccccc43)cc2c1 | inactive | –
29 | Oc1cc2ccccc2c2ccccc12 | inactive | –
30 | CC[C@H](c1ccc(O)cc1)[C@@H](CC)c1ccc(O)cc1 | inactive | –
31 | CCCCCCCC(=O)O | inactive | –
32 | CCCCCCCCCCCCN1CCCC1=O | inactive | –
33 | NC(=O)N1C(=O)C(C(=O)c2cc(Cl)cs2)c2cc(F)c(Cl)cc21 (stereo not given) | – | 50 µM (active)
34 | CN(C)C=O | inactive | –
35 | CC(C)(C)c1ccc(O)c(C(C)(C)C)c1 | inactive | –
36 | CCN(CC)CCNc1ccc(CNC=O)c2sc3ccc(OC)cc3c(=O)c12 | – | 86.4 µM (active)
37 | CC(=O)NC1(c2cccc(F)c2)CCN(CC[C@@]2(c3ccc(Cl)c(Cl)c3)CN(c3ccccc3)C(=O)CO2)CC1 | inactive | –
38 | COCC(C)O (stereo not given) | inactive | –
39 | CC(O)CO (stereo not given) | inactive | –
40 | CCCCCCCCCCCCc1ccccc1S(=O)(=O)O | – | 26.9 µM (active)
